50 molecules from PubChem BioAssay AID493034 (The Scripps Research Institute Molecular Screening Center, 2011) can be followed below.

SMILES strings stand for the structures. Hit rate of the full screen: of about 2,400 compounds, about 2,200 (92%) were called active.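 How the source made its calls: active means mean inhibition over triplicate runs exceeds the cutoff derived for the earlier primary screen (cut at about 25% in these data); inactive means the rest.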 So high a share suggests a set chosen from earlier hits. This is one part of the list.

For the assay, the target named is Platelet-activating factor acetylhydrolase IB subunit alpha2 (Homo sapiens) (UniProt P68402). In words: inhibition of human PAFAH1B2 catalytic subunit – biochemical, fluorescence polarization, FP-rhodamine probe, triplicate, confirmation (AID 493034).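 Further: 0% = enzyme with DMSO and 100% = wells lacking PAFAH1B2 protein; inhibitors lower polarization by leaving the probe unbound.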 Particulars: recombinant PAFAH1B2, FP-rhodamine probe fluorescence polarization; at 3.39 µM; active compounds read high. Background: Polarisation of emitted light reports the rotation of a fluorescent probe.
Sequence of Platelet-activating factor acetylhydrolase IB subunit alpha2 (Homo sapiens) (P68402 whole entry, looked up): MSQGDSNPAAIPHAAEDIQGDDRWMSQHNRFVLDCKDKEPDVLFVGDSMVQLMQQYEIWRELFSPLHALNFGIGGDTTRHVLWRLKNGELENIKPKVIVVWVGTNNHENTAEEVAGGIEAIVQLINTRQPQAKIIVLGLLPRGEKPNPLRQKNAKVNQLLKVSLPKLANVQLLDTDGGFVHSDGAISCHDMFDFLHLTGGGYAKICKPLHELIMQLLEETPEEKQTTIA
Consider `O=C1NCCOC(=O)[C@H](Cc2ccc(F)cc2)C/C=C\C[C@H]1CC(=O)N(CCO)Cc1ccccc1`, for which the inhibition is 14.8% (inactive).
As to `CC(C)CNC(=O)c1cccc(NC(=O)CSc2ccc(Cl)cc2)c1`, the inhibition was 22.5% (inactive).
With `Cc1ccc(-c2csc(NCCn3c(C)nc4cc(C(F)(F)F)ccc43)n2)cc1`, the inhibition is 23.5% (inactive).
In the case of `CC(Nc1ccc(Cl)cc1)c1cc(Cl)ccc1O` (stereo not given) it was 42.3% (active); in that of `CC(NC(=O)c1ccc([N+](=O)[O-])o1)C12CC3CC(CC(C3)C1)C2` (stereo not given), 18% (inactive); in that of `CC(Sc1ccc(S(=O)(=O)N2CCN(C)CC2)cn1)C(=O)NC1(C#N)CCCCC1` (stereo not given), 22.4% (inactive).
For the molecule `Cc1ccc(SCC(=O)NC(C)c2ccccc2)cc1` (stereo not given), the inhibition is 21% (inactive).
Regarding `COc1ccc(S(=O)(=O)Nc2ccc3c(c2)C(=O)N([C@@H](C)CO)C[C@H](C)[C@H](CN(C)S(=O)(=O)c2ccc(F)cc2)O3)cc1`, the inhibition was 22.2% (inactive).
On to `CCOc1cc2[nH]c(=O)n(CCCC(=O)NCc3ccc(OC)cc3)c(=O)c2cc1OCC`, for which the inhibition is 3.79% (inactive).
In the case of `C=C1C(=O)[C@@]23[C@H](O)C[C@@H]4C(C)(C)CC[C@H](O)[C@]4(C)[C@@H]2C[C@H](O)[C@@H]1[C@H]3O` it was 69.2% (active).
In the case of `C=C[C@]1(C)C=C2CC[C@H]3[C@@](C)(CCC[C@@]3(C)C(=O)O)[C@@H]2CC1` it was 30.9% (active); in that of `S=c1[nH]nc(-c2ccc(Cl)cc2)n1Cc1ccccc1`, 32% (active).
As to `CC(Oc1ccc(Cl)cc1)C(=O)OCC(=O)Nc1ncc(Cl)cc1Cl` (stereo not given), the inhibition is 23.2% (inactive).
On to `CCc1ccc(-c2cc(C(=O)Nn3cnnc3)c3ccccc3n2)cc1`, for which the inhibition was 30.2% (active).
Take `O=c1[nH]c(CN2CCN(c3ccc([N+](=O)[O-])cc3)CC2)nc2ccsc12`: the inhibition was 31.1% (active).
Consider `CCOC(=O)C1CCCN(C(=O)Cc2c(C(=O)O)[nH]c3ccccc23)C1` (stereo not given), for which the inhibition was 28.4% (active).
As for `CCC(Sc1nc(-c2cccc(OC)c2)c(C#N)c(=O)[nH]1)C(=O)Nc1nnc(C(C)C)s1` (stereo not given), the inhibition was 34.6% (active).
In the case of `O=C1NC(c2cccs2)C(C(=O)c2ccccc2)C(O)(C(F)(F)F)N1` (stereo not given) it was 11.5% (inactive); in that of `NC1=NC(=O)/C(=C/c2cn(CCC(=O)O)nc2-c2ccc(F)cc2)S1`, 38.2% (active).
In the case of `O=C(Nc1ccccc1Cl)Oc1ccc(-c2ccccc2)cc1` it was 53.8% (active); in that of `Cc1ccc(S(=O)(=O)Nc2ccc(Cl)cc2C(=O)c2ccc(F)cc2)cc1`, 27.2% (active).
In the case of `O=C(N/N=C/c1cc([N+](=O)[O-])ccc1O)NC12CC3CC(CC(C3)C1)C2` it was 79.6% (active).
Regarding `CCc1cccc(Nc2cnn(C34C[C@@H]5C[C@@H](CC(CC(=O)O)(C5)C3)C4)c(=O)c2Cl)c1`, the inhibition was 20.4% (inactive).
Consider `NC(=O)CSc1ccc(Br)cc1`, for which the inhibition was 39.5% (active).
In the case of `O=C(O)c1ccc(NS(=O)(=O)c2ccc(Cl)c(Cl)c2)cc1O` it was 20.1% (inactive); in that of `NC1=NC(=O)/C(=C/c2cn(CCC(=O)O)nc2-c2ccc(Cl)cc2)S1`, 24.1% (active); in that of `CN(C(=O)Cc1c(C(=O)O)n(C)c2ccccc12)c1ccc(Cl)cc1`, 41.1% (active).
In the case of `COc1ccccc1CNC(=O)COC(=O)c1ccc(C(=O)c2ccccc2)cc1` it was 3.07% (inactive); in that of `O=C(CCNS(=O)(=O)c1ccccc1)NCCCSc1ccccc1`, 22.4% (inactive); in that of `Cc1ccc(SCc2cn3c(C)csc3n2)cc1`, 59.7% (active).
The same measure for `N=c1c(S(=O)(=O)c2ccc(Cl)cc2)cc2c(=O)n3ccccc3nc2n1CCN1CCOCC1`: 22.3% (inactive).
`COc1cc(/C=C2\SC(=S)N(CCCCC(=O)O)C2=O)ccc1OS(=O)(=O)c1ccc(C)cc1`: the inhibition was 30.5% (active).
In the case of `O=C(O)c1ccn2c(C(=O)c3ccccc3)c(-c3ccccc3)cc2c1` it was 27.1% (active).
In the case of `Cc1ccc(OCCC(=O)OCC(=O)NC2CCCC(C)C2C)cc1` (stereo not given) it was 21.5% (inactive); in that of `CC1CC(C)CN(C(=O)Cc2c(C(=O)O)[nH]c3ccc(Cl)cc23)C1` (stereo not given), 73.8% (active).
The same measure for `COc1cc(/C=C(\CCC(=O)O)c2nc3ccccc3s2)ccc1OCC(=O)Nc1c(Cl)cccc1Cl`: 57.7% (active); for `CC(=O)N1CCOc2ccc(S(=O)(=O)NCCc3ccc(C)cc3)cc21`: 23.7% (inactive); for `O=C(COc1ccc(Cl)cc1)NC1=NN(c2ccccc2)C(=O)C1`: 67.5% (active).
On to `Cc1nn(-c2ccccc2)c2c1CC(=O)Nc1ccccc1-2`, for which the inhibition was 23.1% (inactive).
For `Cc1ccc(COc2ccc(/C=N/O)cc2)cc1`, the inhibition was 22.1% (inactive).
The same measure for `CC(Oc1ccc2c(-c3ccccc3)cc(=O)oc2c1)C(=O)NC(Cc1c[nH]c2ccccc12)C(=O)O` (stereo not given): 59% (active).
On to `CCCCNC(=O)c1cccc(S(=O)(=O)N2CC3(C)CC2CC(C)(C)C3)c1` (stereo not given), for which the inhibition was 19.5% (inactive).
As for `Cc1ccc(CN=C2NC(=O)C(CC(=O)NCCc3ccccc3)S2)cc1` (stereo not given), the inhibition is 51.6% (active).
In the case of `O=C1C(=O)C(c2ccccc2)C(=O)C1c1ccccc1` (stereo not given) it was 25.4% (active).
In the case of `CC(/C=C1\SC(=S)N(NS(=O)(=O)c2ccccc2)C1=O)=C\c1ccccc1`, the inhibition is 39.6% (active).
As for `O=C(O)CN1C(=O)C2C3CC(C2C1=O)C1C(c2ccccc2)c2sc(=O)[nH]c2SC31` (stereo not given), the inhibition is 59.3% (active).
The same measure for `CC(C)(C)C1CCC2(CC1)C(C#N)=C(SCC(=O)Nc1ccccc1)NC(=O)C2C#N` (stereo not given): 55% (active); for `CC(NCc1ccc(OCc2ccc(Cl)cc2)cc1)C(O)c1ccccc1` (stereo not given): 68.7% (active).
As for `Cc1ccc(S(=O)(=O)N2[C@@H](c3ccc(Cl)cc3)C(C(=O)O)=CC[C@H]2c2ccc(C(C)C)cc2)cc1`, the inhibition was 95.9% (active).
In the case of `Cc1ccc(-n2cccc2/C=C2\C(=N)N3N=C(c4ccco4)SC3=NC2=O)cc1` it was 38.1% (active).

For orientation: inhibition means the drop in the measured response relative to a control, in per cent.
